From PubChem BioAssay
ST2 IL33 inh: blocks human ST2 binding to IL-33. Q01638. inhibition, % for hits at 17 µM. AlphaLISA ST2-Fc/biotin-IL-33 interaction, 1 h. 78,000 compounds, 2.3% hits; in the data active means inhibition above about 30%
Target sequence (Q01638 whole entry, looked up): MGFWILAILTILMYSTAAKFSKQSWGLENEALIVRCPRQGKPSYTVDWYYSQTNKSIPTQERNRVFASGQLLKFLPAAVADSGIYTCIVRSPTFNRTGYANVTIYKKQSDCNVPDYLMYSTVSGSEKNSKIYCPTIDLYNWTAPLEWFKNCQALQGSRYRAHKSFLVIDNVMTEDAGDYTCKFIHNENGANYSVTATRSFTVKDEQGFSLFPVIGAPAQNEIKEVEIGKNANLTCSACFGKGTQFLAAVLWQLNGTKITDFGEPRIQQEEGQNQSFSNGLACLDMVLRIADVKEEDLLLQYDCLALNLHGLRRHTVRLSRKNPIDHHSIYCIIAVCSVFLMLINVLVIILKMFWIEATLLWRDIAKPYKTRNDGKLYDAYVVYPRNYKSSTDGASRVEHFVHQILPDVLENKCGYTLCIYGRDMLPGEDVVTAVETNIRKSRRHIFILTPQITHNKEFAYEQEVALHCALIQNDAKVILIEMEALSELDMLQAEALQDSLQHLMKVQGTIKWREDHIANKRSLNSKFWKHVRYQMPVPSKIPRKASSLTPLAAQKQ
Each line names hits and unclear results; the compound was inactive in the other large screens; ! = a repeat was not active. This excerpt belongs to a sample that is enriched for hits.

COc1ccc(-n2nc(C(=O)NCc3ccco3)c3c4ccccc4n(C)c3c2=O)cc1Cl	none
CC1CCN(S(=O)(=O)c2cc(Br)ccc2Br)CC1	none
N#C/C(=C/c1cn(Cc2ccc(Cl)cc2Cl)c2ccccc12)C(=O)NCC1CCCO1 (stereo unspecified)	ST2 IL33 inh 32%
Cc1cccc(C2=N/C(=C\c3ccccc3)C(=O)O2)c1	ST2 IL33 inh 46%
CC(=O)N1c2c(cc(Br)cc2S(=O)(=O)NCc2ccc(F)cc2)CC1C (stereo unspecified)	none
Cc1ccccc1NC(=O)CCC(=O)Nc1ccccc1C	none
CCOc1ccc(C2Oc3c(cc(Br)cc3OC)C=C2[N+](=O)[O-])cc1OCC (stereo unspecified)	ST2 IL33 inh 43%
O=C1CC(c2cccs2)CC2=C1C(c1cc(F)ccc1F)Nc1ccccc1N2 (stereo unspecified)	none
O=C1C(=Cc2ccc3c(c2)OCO3)C(=O)c2ccccc21	none
CC(C)(C)n1cnc2cc(NCc3ccccn3)ccc21	none
O=C(CCc1ccccc1)Nc1c(-c2ccccc2)nc2ccccn12	none
O=C(NC1CCCCCC1)c1cc2cc3ccc(Cl)cc3nc2o1	ST2 IL33 inh 36%!
Cc1ccc([N+](=O)[O-])cc1S(=O)(=O)Nc1cccc(C(=O)O)c1	none
COc1ccccc1/C=C/C1=NC(=C\c2ccccc2[N+](=O)[O-])/C(=O)O1	none
CO[C@H]1CN(c2nnnn2-c2ccc(-c3ccccc3)cc2)CC[C@H]1N	none
O=C(CSc1nc2c([nH]c3ccccc32)c(=O)n1-c1ccc(F)cc1)N1CCCCC1	none
CCOc1ccc(Nc2c(OCC)c(=O)c2=O)cc1	none
Cc1nn(Cc2ccccc2Cl)c(C)c1NC(=O)c1cc(-c2ccco2)on1	none
O=C(O)CCC(=O)Nc1ccc(C(=O)O)cc1	none
CC1(C)CC(=O)C([N+](=O)[O-])=C(Nc2ccccc2)C1	none
COc1cccc(C(=O)Nc2cccc(OCc3cc(=O)n4ccc(C)cc4n3)c2)c1	none
O=C1c2cccc3cccc(c23)C(=O)N1CCNCCO	none
C=CCn1c(SCC(=O)c2ccc(F)cc2)nnc1-c1ccncc1	none
O=C(O)c1cc([N+](=O)[O-])c(C(=O)O)cc1Oc1ccc(Cl)cc1	none
COc1ccc(Cl)cc1/C=C1/NC(=O)NC1=O	none
CCN(CC)CC(O)COc1cc([N+](=O)[O-])ccc1N1CCCC1 (stereo unspecified)	none
O=C(CC[C@@H]1CNC(=O)[C@@H]2C[C@H](NC(=S)Nc3ccccc3)CN12)NC1CC1	none
Fc1ccccc1OCCN1CCNCC1	none
COc1ccc(OC)c(NC(=O)c2c(OC)cccc2OC)c1	ST2 IL33 inh 35%
CC1CC2c3cccc(C(=O)O)c3C(=O)N2c2ccc(F)cc21 (stereo unspecified)	ST2 IL33 inh 32%
Cc1ccc(C(=O)N[C@@H]2C=C(C(=O)NCCC(N)=O)C[C@@H](O)[C@@H]2O)cc1	none
Cc1cc(/C=C(\C#N)C(=O)Nc2ccccc2)c(C)n1-c1ccc(F)cc1	none
CC(=O)Nc1cc(C)c2c(=O)oc3ccccc3c2n1	none
Cc1ccc(C2(O)CCN(Cc3ccc(C#CCCO)cc3)CC2)nc1	none
CCOC(=O)C1C(=O)C=C(c2ccc(OC)c(OC)c2)CC1c1ccccc1OCC (stereo unspecified)	none
CCOc1ccc(N(CC)C(=O)CCS(=O)(=O)c2cccc3nsnc23)cc1	none
CC1CCC(N2CCN(c3ccccc3)CC2)C1 (stereo unspecified)	none
O=c1cc(-c2cc(Br)cc3c2OCOC3)oc2ccc(Cl)cc12	none
CCOC(=O)c1c(NC(=O)c2cc3ccccc3oc2=O)sc2c1CCN(CC)C2	ST2 IL33 inh 33%
CC(Oc1ccc(C=C2C(=O)c3ccccc3C2=O)cc1)C(=O)O (stereo unspecified)	none
CN(C)CCN(C)[C@H]1[C@@H]2OC[C@@H](O2)[C@@H](NCc2ccc(OC(F)(F)F)cc2)[C@@H]1O	none
COc1ccc(-c2nnc(-c3ccc(OC)cc3)o2)cc1	none
CCOC(=O)C1=C(C)NC2=C(C(=O)c3ccccc32)C1c1ccc(C)cc1 (stereo unspecified)	none
O=C(Nc1ccc(F)c(Cl)c1)c1cc2c(=O)n3ccccc3nc2s1	none
CCOc1ccc(Br)cc1/C=C1\NC(=O)N(Cc2ccc(Cl)cc2)C1=O	none
CCn1nc(C)c(-c2c(-c3ccccc3)ncn2CCc2ccncc2)c1C	none
CCC1=C(C)/C(=C\c2[nH]c(C)c(CC)c2C)N=C1C	ST2 IL33 inh 78%
Cc1ccc(C2C3=C(Nc4c2c(=O)[nH]c(=O)n4C)c2ccccc2C3=O)cc1Cl (stereo unspecified)	ST2 IL33 inh 32.0%
O=C(Nc1ccc([N+](=O)[O-])cc1)C1CC1c1ccccc1 (stereo unspecified)	none
CCOc1ccc(S(=O)(=O)NCC(=O)O)cc1	none
O=C1C2CCCN2C(c2ccc(Cl)c(Cl)c2)N1c1nccs1 (stereo unspecified)	none
O=C(NCc1cccs1)c1cc(-c2ccc(Br)s2)nc2ccccc12	none
O=C(Nc1ccc(Br)cc1F)C1CCN(S(=O)(=O)c2ccc(F)cc2)CC1	none
CSc1ccc(-c2nc(CSCC(=O)NCc3ccco3)c(C)o2)cc1	none
Cc1cc(Oc2cc(C#N)c(C#N)cc2[N+](=O)[O-])cc(C)c1Cl	ST2 IL33 inh 39%
CCOC(=O)C1(Cc2ccc(F)cc2F)CCCN(C(=O)c2ccc(OC)nc2OC)C1 (stereo unspecified)	none
COc1ccccc1Cc1noc(-c2ccc([N+](=O)[O-])cc2)n1	ST2 IL33 inh 47%
COc1ccc(Cl)cc1C(=O)Nc1ccc(C)c(-c2nc3ncccc3o2)c1	ST2 IL33 inh 35%
CCN(CC)c1ccc(C2Oc3nc(SC)nnc3-c3ccccc3N2C(C)=O)c(OC)c1 (stereo unspecified)	ST2 IL33 inh 36%
Cc1cc(C)c(Nc2nnc(C(C)(C)C)c(=O)[nH]2)c(C)c1	none
CCc1ccc(CNC(=O)c2ccc3c(c2)ncn3C2CCCC2)cc1	none
Cc1ccc(Nc2c(-c3ccsc3)nc3cnccn23)cc1	none
CC(C)Cn1cc(C(=O)N2CCN(Cc3ccccc3)CC2)c2c3ccccc3n(C)c2c1=O	none
CCOC(=O)C1=NN(c2ccc(Br)cc2)C2C(=O)N(c3ccc(C)cc3)C(=O)C12 (stereo unspecified)	none
CC(=O)Nc1ccc(NC2=CC(=NS(=O)(=O)c3ccccc3)c3ccccc3C2=O)cc1	ST2 IL33 inh 83%
Cc1ccc(C2(O)CCN(c3noc(C4CC4)n3)CC2)nc1	none
COc1ccc(Cl)cc1C(=O)Nc1cc(N2CCCS2(=O)=O)ccc1C	none
CCOc1ccc(C(=O)Nc2c(C)cccc2CC)cc1[N+](=O)[O-]	none
CCOc1ccc(N2C(=O)CC(NCCN3CCOCC3)C2=O)cc1 (stereo unspecified)	none
O=C(Oc1cc(O)c2c(c1)O[C@@H](c1ccc(O)c(O)c1)[C@H](O)C2)c1cc(O)c(O)c(O)c1	none
CCOc1ccc(S(=O)(=O)N=C2C=C(Nc3ccccc3)C(=O)c3ccccc32)cc1	ST2 IL33 inh 87.0%
COc1cc([N+](=O)[O-])ccc1N1CCCC1	ST2 IL33 inh 38%
Fc1ccccc1OCCCn1ccnc1	none
COc1ccccc1Cc1noc(COc2cccc(C)c2C)n1	none
Cn1c(C(=O)N2CCCn3cncc3C2)cc2c(Cl)cccc21	none
Cc1ccc(-c2ccc(/C=C3/C(=O)NN(c4ccc(F)cc4)C3=O)o2)c([N+](=O)[O-])c1C	ST2 IL33 inh 42%
CCN(CC)CCCNC(=O)CN1C(=O)/C(=C\c2ccc(Cl)cc2)Sc2ccccc21	none
O=C(Nc1ccc(Cl)c(C(F)(F)F)c1)C1CCN(C(=O)c2ccccc2)CC1	none
CCCn1cnc2cc(NCc3ccncc3)ccc21	none
CCN(CC)c1ccc(CNc2ccc3c(c2)ncn3CC)cc1	ST2 IL33 inh 52.0%!
COc1cccc(/C=C2/SC(=Nc3ccccc3)NC2=O)c1	none
CN1CCc2cc(O)c(O)cc2C(c2ccccc2)C1 (stereo unspecified)	none
